# Assay results taken from PubChem BioAssay AID651899 (Broad Institute, 2012).
# Potency and affinity values are given separately. The source made the active and inactive calls. Where a call stands in place of a potency, no number is given. The rule behind the calls is not given here.
# Test: cytotoxicity in HEK293 cells, dose response, cytotoxicity control, cell-based, plate reader, cherry-pick (AID 651899);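 note: cells exposed to compound for 48 hours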
row,Compound,outcome
1,Nn1c(SCc2nc3ccccc3[nH]2)nnc1-c1cccnc1,inactive
2,Cc1c(C(N)=O)sc(N)c1C(=O)OC(C)C,inactive
3,CS(=O)(=O)N1[C@H](C(=O)NCc2ccncc2)[C@@H](CO)[C@@H]2Cn3c(ccc(C4=CCCCC4)c3=O)[C@@H]21,inactive
4,O=C(C1CCOCC1)N1CC[C@@H]2[C@H](CO)Nc3ccc(Br)cc3[C@@H]21,inactive
5,O=C(NC1CCCc2c1cnn2-c1cc(F)cc(F)c1)c1ccc[n+]([O-])c1 (configuration not stated),inactive
6,COc1ccc(-c2nc3cnccn3c2Nc2ccc3c(c2)OCO3)cc1,inactive
7,COc1ccc(-c2ccc3c(c2)C2CC3CCN2)cc1 (configuration not stated),inactive
8,O=C(Nc1ccc2snnc2c1)N1CCOCC1,inactive
9,O=C(C[n+]1cc(-c2ccc(Cl)cc2)n2c1CCC2)N1c2ccccc2Sc2ccccc21,inactive
10,CCCc1c(OCCCOc2ccc(OCC(=O)O)cc2)ccc(C(C)=O)c1O,inactive
11,C=C(C)CSc1nc(N)c2c3c(sc2n1)CCC3,inactive
12,O=C(Nc1ccc(F)cc1)NC1CCN(Cc2nnnn2Cc2ccco2)CC1,inactive
